# Laboratory results from PubChem BioAssay (NCATS).
# Where “and” joins values, the source holds several entries; their conditions need not be identical. Equal values may be shown once. Inconclusive results are not listed. Where a call stands in place of a potency, no number is given. Calls of active or inactive are those of the source. Unless noted, the call rests on the fitted dose curve; in most records, active means well fitted curve in the direction sought with a large enough effect; inconclusive means small, poorly fitted or top-dose-only effect, or another doubt; inactive means no such curve, though single readings can be large; an effect the other way counts as inactive or inconclusive.
# Legend:
# [1] = target: Thyroid hormone receptor beta (Homo sapiens) (UniProt P10828); experiment: qHTS assay for small molecule agonists of thyroid hormone receptor beta signaling (AID 588545; calls by dose curve)
# Sequence of Thyroid hormone receptor beta (Homo sapiens) (P10828 whole entry, looked up): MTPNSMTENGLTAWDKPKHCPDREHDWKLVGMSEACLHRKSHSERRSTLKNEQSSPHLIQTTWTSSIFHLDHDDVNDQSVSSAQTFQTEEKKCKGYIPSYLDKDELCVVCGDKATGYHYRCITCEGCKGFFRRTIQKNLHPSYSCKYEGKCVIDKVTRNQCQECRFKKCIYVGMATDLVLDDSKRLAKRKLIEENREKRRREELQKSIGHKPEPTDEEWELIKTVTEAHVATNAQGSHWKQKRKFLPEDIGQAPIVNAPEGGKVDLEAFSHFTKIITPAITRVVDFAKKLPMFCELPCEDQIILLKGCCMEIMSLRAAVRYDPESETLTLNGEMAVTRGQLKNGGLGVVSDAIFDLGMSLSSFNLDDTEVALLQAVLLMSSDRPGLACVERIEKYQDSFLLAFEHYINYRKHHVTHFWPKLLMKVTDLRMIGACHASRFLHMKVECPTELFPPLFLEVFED
# Summary of the method: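 Agonist activity was read as beta-lactamase CCF4 fluorescence (405 ex, 460/530 em), scaled between DMSO (0%) and 10 nM T3 (100%), then Hill-fitted for EC50 and efficacy. HEK 293 TR-UAS-bla cells in 2% charcoal/dextran FBS medium were exposed 18 h at 37 C.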
# [2] = qHTS assay for small molecule antagonists of retinoid X receptor alpha signaling (AID 588546; active means well fitted inhibition curve with a large enough effect in the signal ratio, with a control signal flat, not every such curve was filed as active; the % refers to the signal ratio;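 further: cells stimulated with 9-cis-retinoic acid as agonist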); details: HEK293T RXRa-UAS-bla, beta-lactamase ratio, antagonist mode; measured here: W530 green channel, cytotoxicity proxy
# Summary of the method: (§1)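 Beta-lactamase reporter inhibition, read as CCF4 fluorescence ratio (ex 405, em 460/530 nm) after 2 h at RT. HEK293T UAS-bla cells, 2500/well, were stimulated with 9-cis-RA at 500 or 100 nM final alongside test compound for 18 h at 37 C.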
# [3] = target: Retinoic acid receptor RXR-alpha (Homo sapiens) (UniProt P19793); experiment: as above; details: HEK293T RXRa-UAS-bla, beta-lactamase ratio, antagonist mode
# Sequence of Retinoic acid receptor RXR-alpha (Homo sapiens) (P19793 whole entry, looked up): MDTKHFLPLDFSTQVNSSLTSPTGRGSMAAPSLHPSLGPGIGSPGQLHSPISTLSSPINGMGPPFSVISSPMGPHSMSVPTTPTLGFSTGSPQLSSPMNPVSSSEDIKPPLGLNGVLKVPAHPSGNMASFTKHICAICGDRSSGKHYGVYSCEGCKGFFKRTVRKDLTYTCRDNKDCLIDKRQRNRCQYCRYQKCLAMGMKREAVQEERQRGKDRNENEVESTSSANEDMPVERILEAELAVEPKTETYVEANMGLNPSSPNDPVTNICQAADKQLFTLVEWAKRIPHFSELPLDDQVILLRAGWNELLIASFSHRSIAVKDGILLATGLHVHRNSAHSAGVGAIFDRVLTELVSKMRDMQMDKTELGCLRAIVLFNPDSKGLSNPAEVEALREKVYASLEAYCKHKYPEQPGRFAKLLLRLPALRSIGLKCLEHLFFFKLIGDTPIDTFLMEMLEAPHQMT
# Summary of the method: as §1
# [4] = target: Thyroid hormone receptor beta (Homo sapiens) (UniProt P10828); experiment: qHTS assay for small molecule antagonists of thyroid hormone receptor beta signaling (AID 588547; active means well fitted inhibition curve with a large enough effect in the signal ratio, with a control signal flat, not every such curve was filed as active; the % refers to the signal ratio;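 further: cells stimulated with 0.4 nM T3 agonist during compound exposure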); details: TR-UAS-bla HEK293, beta-lactamase ratio, antagonist mode, 18 h
# Summary of the method: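 Inhibition of T3-driven (0.4nM final) beta-lactamase reporter activity was measured over 0.59 nM to 92 uM compound after 18 h at 37 C. The cells were GripTite HEK293 TR-UAS-bla in charcoal/dextran-stripped serum, with CCF4 ratio read-out and IC50 from Hill fits.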
# [5] = target: Voltage-gated inwardly rectifying potassium channel KCNH2 (Homo sapiens) (UniProt Q12809); experiment: qHTS Assay for Small Molecule Inhibitors of the Human hERG Channel Activity (AID 588834);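 further: lower thallium flux fluorescence means stronger hERG block; nearly all actives have a fitted effect of over 50% in size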; further: potency means the concentration at half of the fitted maximal effect
# Sequence of Voltage-gated inwardly rectifying potassium channel KCNH2 (Homo sapiens) (Q12809 whole entry, looked up): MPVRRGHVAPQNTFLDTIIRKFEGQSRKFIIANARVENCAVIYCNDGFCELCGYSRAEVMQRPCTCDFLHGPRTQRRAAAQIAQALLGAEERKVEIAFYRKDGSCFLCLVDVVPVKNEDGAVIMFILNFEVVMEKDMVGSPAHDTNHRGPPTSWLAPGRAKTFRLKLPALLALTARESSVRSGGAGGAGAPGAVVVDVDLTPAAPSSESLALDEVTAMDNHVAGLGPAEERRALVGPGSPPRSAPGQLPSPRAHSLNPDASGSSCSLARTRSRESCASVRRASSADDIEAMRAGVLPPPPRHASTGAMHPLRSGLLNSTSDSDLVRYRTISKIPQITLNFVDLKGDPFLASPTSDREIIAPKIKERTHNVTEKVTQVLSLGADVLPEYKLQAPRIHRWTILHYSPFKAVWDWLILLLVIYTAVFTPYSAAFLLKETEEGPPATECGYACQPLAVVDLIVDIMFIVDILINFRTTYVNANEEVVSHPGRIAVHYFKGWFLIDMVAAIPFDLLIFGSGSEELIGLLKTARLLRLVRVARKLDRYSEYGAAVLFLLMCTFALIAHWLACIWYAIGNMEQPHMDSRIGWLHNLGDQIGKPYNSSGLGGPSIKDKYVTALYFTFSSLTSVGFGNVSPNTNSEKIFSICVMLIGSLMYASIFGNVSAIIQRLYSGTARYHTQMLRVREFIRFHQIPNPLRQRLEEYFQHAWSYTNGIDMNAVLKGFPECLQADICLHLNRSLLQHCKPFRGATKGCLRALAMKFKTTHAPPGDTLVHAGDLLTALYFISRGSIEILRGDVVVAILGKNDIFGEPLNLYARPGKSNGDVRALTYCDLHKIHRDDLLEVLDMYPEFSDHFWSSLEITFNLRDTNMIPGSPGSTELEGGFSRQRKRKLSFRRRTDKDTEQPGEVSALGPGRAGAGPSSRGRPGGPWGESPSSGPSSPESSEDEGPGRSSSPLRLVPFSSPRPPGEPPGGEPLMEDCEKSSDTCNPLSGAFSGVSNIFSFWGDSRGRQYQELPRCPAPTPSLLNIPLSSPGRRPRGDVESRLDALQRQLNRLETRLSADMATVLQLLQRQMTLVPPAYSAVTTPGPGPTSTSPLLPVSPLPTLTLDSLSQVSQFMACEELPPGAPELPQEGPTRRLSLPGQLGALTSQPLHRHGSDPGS
# Summary of the method: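 Homogeneous FluxOR thallium flux assay using hERG-expressing U2OS cells (BacMam). Compound treatment about 10 minutes preceded stimulation; reduced fluorescence taken as channel block.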
# [6] = target: Luciferin 4-monooxygenase (Photinus pyralis) (UniProt P08659); experiment: Biochemical firefly luciferase enzyme assay for NPC (AID 624030); further: nearly all actives have a fitted effect of over 70% in size; further: potency means the concentration at half of the fitted maximal effect
# Sequence of Luciferin 4-monooxygenase (Photinus pyralis) (P08659 whole entry, looked up): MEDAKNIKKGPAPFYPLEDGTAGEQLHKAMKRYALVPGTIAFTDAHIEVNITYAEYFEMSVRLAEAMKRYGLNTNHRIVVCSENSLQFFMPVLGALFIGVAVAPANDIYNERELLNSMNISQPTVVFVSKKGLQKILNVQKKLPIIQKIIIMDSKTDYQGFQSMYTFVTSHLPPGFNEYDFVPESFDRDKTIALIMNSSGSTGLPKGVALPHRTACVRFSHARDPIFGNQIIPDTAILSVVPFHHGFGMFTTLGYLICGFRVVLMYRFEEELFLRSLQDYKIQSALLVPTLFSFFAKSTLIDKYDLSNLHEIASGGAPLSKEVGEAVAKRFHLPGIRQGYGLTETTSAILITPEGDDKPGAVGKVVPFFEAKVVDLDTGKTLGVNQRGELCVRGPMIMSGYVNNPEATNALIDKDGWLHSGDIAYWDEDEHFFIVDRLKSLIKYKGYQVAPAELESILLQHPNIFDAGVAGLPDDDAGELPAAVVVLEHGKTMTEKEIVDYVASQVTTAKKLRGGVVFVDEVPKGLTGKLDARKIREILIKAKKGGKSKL
# Summary of the method: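 Direct inhibition of firefly luciferase enzyme (10 nM final, 50 mM Tris Acetate) assessed by luminescence within 5 minutes. Percent activity scaled between DMSO and PTC124 positive control, with concentration-effect curves classified by fit quality and response.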
# [7] = S16 Schwann cell viability assay (CellTiter-Glo assay) (AID 624031);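 further: cellular ATP luminescence as a viability measure; nearly all actives have a fitted effect of over 70% in size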
# Summary of the method: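 Luminescent ATP read-out (CellTiter-Glo) after 24 h compound exposure of native S16 rat Schwann cells at 37 °C. Signals were normalized between cell-free wells and DMSO-treated cells, set as 0% activity.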
# [8] = S16 Schwann cell PMP22 intronic element firefly luciferase assay (AID 624032); further: nearly all actives have a fitted effect of over 30% in size
# Summary of the method: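 Luciferase reporter of PMP22 intronic-element expression in stably transfected S16 rat Schwann cells, read by ONE-Glo luminescence after 24 h compound exposure at 37 C. Activity scaled between DMSO (0%) and positive-control PTC124; concentration-effect curves quality-classified.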
# [9] = S16 Schwann cell PMP22 intronic element beta-lactamase assay (AID 624044; calls by dose curve; further: nearly all actives have a fitted effect of over 15% in size); details: S16 rat Schwann cells, PMP22 element beta-lactamase FRET, 24 h; ratio activity, negative = inhibition: at 38.3 µM (top of the series) unless noted
# Summary of the method: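 Beta-lactamase reporter under a PMP22 intronic regulatory element in stable S16 rat Schwann cells; 24 h compound exposure. 460 nm blue signal normalized between DMSO (0%) and potassium clavulanate, with 535 nm FRET tracking viability; curves classed by r2 and response.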
smiles,measurement,setting,value
OCc1ccccc1,outcome,[1],inactive
same,max response,[2],-9.58%
same,max response,[3],-2.03% (inactive)
same,activity change % (negative = inhibition),[4],-15.9% (inactive)
same,Potency,[5],inactive
same,Potency,[6],inactive
same,Potency,[7],inactive
same,Potency,[8],inactive
same,"ratio activity, negative = inhibition",[9],-1.75% (inactive)
OC[C@H]1O[C@@H]2O[C@H]3[C@H](O)[C@@H](O)[C@@H](O[C@H]4[C@H](O)[C@@H](O)[C@@H](O[C@H]5[C@H](O)[C@@H](O)[C@@H](O[C@H]6[C@H](O)[C@@H](O)[C@@H](O[C@H]7[C@H](O)[C@@H](O)[C@@H](O[C@H]1[C@H](O)[C@H]2O)O[C@@H]7CO)O[C@@H]6CO)O[C@@H]5CO)O[C@@H]4CO)O[C@@H]3CO,outcome,[1],inactive
same,max response,[2],2.15% and -14.7%
same,max response,[3],-7.96% (inactive) and -14.1% (inactive)
same,activity change % (negative = inhibition),[4],12.7% (inactive) and -5.44% (inactive)
same,Potency,[5],inactive
same,Potency,[6],inactive
same,"ratio activity, negative = inhibition",[9],1.18% (inactive)
CC(=O)Nc1c(I)c(C(=O)N[C@H]2C(O)O[C@H](CO)[C@@H](O)[C@@H]2O)c(I)c(N(C)C(C)=O)c1I (stereo partly drawn),Potency,[5],inactive
CC(=O)OCC(=O)[C@@]1(O)CC[C@H]2[C@@H]3CCC4=CC(=O)CC[C@]4(C)C3=CC[C@@]21C,Potency,[5],inactive
Cc1ccc(S(=O)(=O)O)cc1C,max response,[2],-21.8%
same,max response,[3],10.6% (inactive)
same,activity change % (negative = inhibition),[4],-0.818% (inactive)
same,Potency,[5],inactive
same,Potency,[6],inactive
same,Potency,[7],inactive
C=C1CC[C@H](O)C/C1=C\C=C1/CCC[C@]2(C)[C@@H]([C@H](C)CCCC(C)C)CC[C@@H]12,Potency,[5],inactive
O=C[C@H](O)[C@@H](O)[C@@H](O)[C@H](O)CO,Potency,[5],inactive
CC(C)O,max response,[2],-15.1%
same,max response,[3],36.2% (inactive)
same,activity change % (negative = inhibition),[4],-11% (inactive)
same,Potency,[5],inactive
same,Potency,[6],inactive
same,Potency,[7],inactive
same,Potency,[8],inactive
CN[C@@H]1[C@@H](O)[C@@H](O[C@@H]2[C@@H](O)[C@H](OC3OC(CN)=CCC3N)[C@@H](N)C[C@H]2N)OC[C@]1(C)O (stereo partly drawn),Potency,[5],inactive
O=C(O)CN(CC(=O)O)CC1=CC2C(=CC1=O)Oc1cc(O)c(CN(CC(=O)O)CC(=O)O)cc1C21OC(=O)c2ccccc21 (stereo not drawn),Potency,[5],0.891 µM (active)
C[C@H](CCC(=O)O)[C@H]1CC[C@H]2[C@@H]3[C@H](O)C[C@@H]4C[C@H](O)CC[C@]4(C)[C@H]3C[C@H](O)[C@]12C,max response,[2],8.31%
same,max response,[3],-12.8% (inactive)
same,activity change % (negative = inhibition),[4],5.64% (inactive)
same,Potency,[5],inactive
Cn1nnnc1SCC1=C(C(=O)O)N2C(=O)[C@@H](NC(=O)[C@H](O)c3ccccc3)[C@H]2SC1,Potency,[5],inactive
CO[C@H]1O[C@@H]2O[C@@]3(C)CC[C@H]4[C@H](C)CC[C@@H]([C@H]1C)[C@@]24OO3,Potency,[5],inactive
COC1[C@@H](O[C@@H]2O[C@H](C)[C@@H](O[C@H]3C[C@@](C)(O)[C@H](OC(=O)CC(C)C)[C@H](C)O3)[C@H](N(C)C)[C@H]2O)[C@@H](CC=O)C[C@@H](C)[C@@H](O)/C=C/C=C/C[C@@H](C)OC(=O)C[C@H]1OC(C)=O (stereo partly drawn),Potency,[5],inactive
CC(C)C[C@H](NC(=O)[C@@H](Cc1c[nH]c2ccccc12)NC(=O)[C@H](Cc1ccc(O)cc1)NC(=O)[C@H](CO)NC(=O)[C@H](Cc1c[nH]c2ccccc12)NC(=O)[C@H](Cc1cnc[nH]1)NC(=O)[C@@H]1CCC(=O)N1)C(=O)N[C@@H](CCCN=C(N)N)C(=O)N1CCC[C@@H]1C(=O)NCC(N)=O,Potency,[5],inactive
Cc1c(O)c(=O)ccn1C,Potency,[5],inactive
C[C@H]1O[C@@H](O[C@H]2[C@@H](O)C[C@H](O[C@H]3[C@@H](O)C[C@H](O[C@H]4CC[C@@]5(C)[C@H](CC[C@@H]6[C@@H]5C[C@@H](O)[C@]5(C)[C@@H](C7=CC(=O)OC7)CC[C@]65O)C4)O[C@@H]3C)O[C@@H]2C)C[C@H](O)[C@@H]1O,outcome,[1],inactive
same,Potency,[5],inactive
same,Potency,[6],inactive
same,Potency,[7],inactive
same,Potency,[8],inactive
OCCOCCOCCO,max response,[2],-16.7% and -5.33%
same,max response,[3],0.587% (inactive) and -7.45% (inactive)
same,Potency,[5],inactive
same,Potency,[6],inactive
same,Potency,[7],inactive
same,Potency,[8],inactive
C[C@@H]1C[C@H]2[C@@H]3CCC4=CC(=O)C=C[C@]4(C)[C@@]3(F)[C@@H](O)C[C@]2(C)[C@@]1(O)C(=O)COC(=O)c1cccc(S(=O)(=O)O)c1,Potency,[5],inactive
Nc1ccc(N=Nc2ccccc2)c(N)n1,max response,[2],-12.2%
same,max response,[3],-21% (inactive)
same,Potency,[5],inactive
same,Potency,[6],10.2 µM (active)
same,Potency,[8],inactive
same,"ratio activity, negative = inhibition",[9],0.697% (inactive)
CCCC(=O)Nc1c(I)cc(I)c(CC(CC)C(=O)O)c1I (stereo not drawn),Potency,[5],inactive
CC1=CC(=C(c2ccc(N)cc2)c2ccc(N)cc2)C=CC1=N,Potency,[5],inactive
CC[C@@H](C(=O)[C@@H](C)[C@@H](O)[C@H](C)[C@@H]1O[C@@H]([C@@H](CC)C(=O)O)CC[C@@H]1C)[C@H]1O[C@]2(C=C[C@@H](O)[C@]3(CC[C@@](C)([C@H]4CC[C@](O)(CC)[C@H](C)O4)O3)O2)[C@H](C)C[C@@H]1C,Potency,[5],inactive
C=C(C)C1CC=C(C)CC1 (stereo not drawn),max response,[2],0.388% and 6.57%
same,max response,[3],2.38% (inactive) and 15.2% (inactive)
same,Potency,[6],inactive
same,Potency,[7],inactive
same,Potency,[8],inactive
same,"ratio activity, negative = inhibition",[9],-0.885% (inactive)
ClC(Cl)Cl,max response,[2],-1.18%
same,max response,[3],6.91% (inactive)
same,activity change % (negative = inhibition),[4],-7.48% (inactive)
same,Potency,[5],inactive
same,Potency,[8],inactive
same,"ratio activity, negative = inhibition",[9],4.84% (inactive)
CC1(C)S[C@@H]2[C@H](N3C(=O)C(c4ccccc4)NC3(C)C)C(=O)N2[C@H]1C(=O)O (stereo partly drawn),Potency,[5],inactive
CC(C)CCCCCCc1ccc(O)cc1,outcome,[1],inactive
same,Potency,[5],inactive
same,Potency,[6],inactive
same,Potency,[8],inactive
same,"ratio activity, negative = inhibition",[9],-8.37% (inactive)
C#C[C@]1(O)CC[C@H]2[C@@H]3CCC4=C(CCC(=O)C4)[C@H]3CC[C@@]21C,Potency,[5],inactive
CCOC(C)OCC,max response,[2],-5.73%
same,max response,[3],-3.17% (inactive)
same,Potency,[5],inactive
same,Potency,[6],inactive
same,Potency,[7],inactive
same,Potency,[8],inactive
CC(O)[C@H]1CC[C@H]2[C@@H]3CC[C@@H]4C[C@@H](O)CC[C@]4(C)[C@H]3CC[C@]12C (stereo partly drawn),Potency,[5],inactive
CC1CS(=O)(=O)CCN1/N=C/c1ccc([N+](=O)[O-])o1 (stereo not drawn),Potency,[5],inactive
CC(C)(C)CC(C)(C)c1ccc(OCCO)cc1,max response,[2],6.21%
same,max response,[3],-7.14% (inactive)
same,Potency,[5],inactive
same,Potency,[6],inactive
same,Potency,[7],inactive
same,"ratio activity, negative = inhibition",[9],-12.4% (inactive)
O=C1NC(=O)[C@H]2[C@@H]1[C@@H]1C=C[C@H]2C1,Potency,[5],inactive
C=CC1=C(C(=O)O)N2C(=O)[C@@H](NC(=O)/C(=N/OCC(=O)O)c3csc(N)n3)[C@H]2SC1 (stereo in doubt),Potency,[5],inactive
C[C@H](CCC(=O)O)[C@H]1CC[C@H]2[C@@H]3CC[C@@H]4C[C@H](O)CC[C@]4(C)[C@H]3C[C@H](O)[C@]12C,outcome,[1],inactive
same,Potency,[5],inactive
same,Potency,[6],inactive
same,Potency,[7],inactive
same,Potency,[8],inactive
same,"ratio activity, negative = inhibition",[9],1.95% (inactive)
O=P(O)(O)O,max response,[2],6.72%
same,max response,[3],2.87% (inactive)
same,activity change % (negative = inhibition),[4],-9.56% (inactive)
same,Potency,[5],inactive
same,Potency,[6],inactive
same,Potency,[8],inactive
same,"ratio activity, negative = inhibition",[9],2.1% (inactive)
